Holding throughout (test): yeast three-hybrid, YBZ-1, SC-Leu-His + 0.5 mM 3-AT, 4 days
Holding throughout (details): tags: N-Gal4 AD-HA kept; label: inside an RPR1-promoter hybrid RNA with tandem MS2 sites; ssRNA

The target of one assay is PUM1 PUF domain R5-KGG (Homo sapiens, UniProt Q14671 828-1176, C1007K;R1008G;Q1011G). The method in brief: (§1)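 Matching RNA elements and Pumilio-1 PUF domain libraries, randomized at the three base-contacting residues of every repeat, were co-expressed from a centromeric plasmid in strain YBZ-1 (LexA–MS2 coat fusion, HIS3 reporter). The repeat regions were PCR-amplified and Illumina-sequenced from cells grown four days on SC-Leu (input) or SC-Leu-His + 0.5 mM 3-AT (selection). The interaction score is the log change in variant frequency from input to selection. It is computed in log2, with a pseudocount of 1 for absent variants.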
Chain of PUM1 PUF domain R5-KGG (Q14671 828-1176 C1007K/R1008G/Q1011G): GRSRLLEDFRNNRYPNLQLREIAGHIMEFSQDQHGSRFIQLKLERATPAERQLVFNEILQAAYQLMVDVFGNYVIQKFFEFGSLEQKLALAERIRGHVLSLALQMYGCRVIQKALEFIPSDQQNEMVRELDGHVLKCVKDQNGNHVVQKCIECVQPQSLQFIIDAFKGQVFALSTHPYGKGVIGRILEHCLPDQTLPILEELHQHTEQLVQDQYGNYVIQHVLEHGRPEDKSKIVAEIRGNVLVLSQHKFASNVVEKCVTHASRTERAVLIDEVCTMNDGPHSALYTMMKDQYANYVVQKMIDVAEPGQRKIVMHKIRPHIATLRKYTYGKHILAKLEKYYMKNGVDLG

Another assay deals with PUM1 PUF domain R5-RCR (Homo sapiens, UniProt Q14671 828-1176, C1007R;R1008C;Q1011R). The method in brief:
as §1

Another assay deals with PUM1 PUF domain R7-GVN (Homo sapiens, UniProt Q14671 828-1176, S1079G;N1080V;E1083N). The method in brief: as §1
The target of the next assay is PUM1 PUF domain R5-GFL (Homo sapiens, UniProt Q14671 828-1176, C1007G;R1008F;Q1011L). The method in brief: as §1
The next assay addresses PUM1 PUF domain R8-TWN (Homo sapiens, UniProt Q14671 828-1176, N1122T;Y1123W;Q1126N). In short, it runs like this: as §1
Another assay concerns the target PUM1 PUF domain R8-RFN (Homo sapiens, UniProt Q14671 828-1176, N1122R;Y1123F;Q1126N). In short, it runs like this: as §1
A further assay concerns the target PUM1 PUF domain R4-NFQ (Homo sapiens, UniProt Q14671 828-1176, H972F). The method in brief:
as §1

The target in a further assay is PUM1 PUF domain R4-PFR (Homo sapiens, UniProt Q14671 828-1176, N971P;H972F;Q975R). The method in brief: as §1
For a further assay, the target named is PUM1 PUF domain R1-RAQ (Homo sapiens, UniProt Q14671 828-1176, S863R;R864A). The method in brief:
as §1

Another assay concerns the target PUM1 PUF domain R7-KFF (Homo sapiens, UniProt Q14671 828-1176, S1079K;N1080F;E1083F). The method in brief:
as §1

A further assay deals with PUM1 PUF domain R1-KVE (Homo sapiens, UniProt Q14671 828-1176, S863K;R864V;Q867E). In short, it runs like this:
as §1

Another assay deals with PUM1 PUF domain R1-RHV (Homo sapiens, UniProt Q14671 828-1176, S863R;R864H;Q867V). In short, it runs like this: as §1
A further assay deals with PUM1 PUF domain R1-VWK (Homo sapiens, UniProt Q14671 828-1176, S863V;R864W;Q867K). The method in brief:
as §1

In the next assay the target is PUM1 PUF domain R1-NIS (Homo sapiens, UniProt Q14671 828-1176, S863N;R864I;Q867S). The method in brief: as §1
Chain of PUM1 PUF domain R1-NIS (Q14671 828-1176 S863N/R864I/Q867S): as the sequence (Q14671 828-1176 C1007K/R1008G/Q1011G) above, with S36N, R37I, Q40S, K180C, G181R, G184Q counted along it
For a further assay, the target named is PUM1 PUF domain R5-KNC (Homo sapiens, UniProt Q14671 828-1176, C1007K;R1008N;Q1011C). In short, it runs like this:
as §1

A further assay concerns the target T1, PUM1 PUF domain R6-HYS (Homo sapiens, UniProt Q14671 828-1176, N1043H;Q1047S).
T1 sequence: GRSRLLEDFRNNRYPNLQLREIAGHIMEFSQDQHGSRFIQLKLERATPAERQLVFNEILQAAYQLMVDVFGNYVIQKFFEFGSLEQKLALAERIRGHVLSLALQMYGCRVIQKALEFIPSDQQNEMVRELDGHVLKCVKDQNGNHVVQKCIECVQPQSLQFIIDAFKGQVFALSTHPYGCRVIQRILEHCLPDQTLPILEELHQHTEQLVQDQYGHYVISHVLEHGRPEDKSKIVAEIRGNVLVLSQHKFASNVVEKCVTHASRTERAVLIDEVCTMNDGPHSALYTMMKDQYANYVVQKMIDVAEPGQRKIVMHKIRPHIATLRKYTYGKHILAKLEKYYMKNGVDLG
The method in brief:
as §1

A further assay addresses PUM1 PUF domain R3-ARR (Homo sapiens, UniProt Q14671 828-1176, C935A;Q939R). In short, it runs like this: as §1
Another assay concerns the target PUM1 PUF domain R3-FFA (Homo sapiens, UniProt Q14671 828-1176, C935F;R936F;Q939A). In short, it runs like this:
as §1

Another assay concerns the target PUM1 PUF domain R3-LRM (Homo sapiens, UniProt Q14671 828-1176, C935L;Q939M). The method in brief: as §1
A further assay deals with T2, PUM1 PUF domain R6-RWT (Homo sapiens, UniProt Q14671 828-1176, N1043R;Y1044W;Q1047T).
T2 sequence: T1 sequence with H216R, Y217W, S220T
The method in brief: as §1

Changes are numbered by the printed parent chain.

Chain of PUM1 PUF domain R1-RAQ (Q14671 828-1176 S863R/R864A): as the sequence (Q14671 828-1176 C1007K/R1008G/Q1011G) above, with S36R, R37A, K180C, G181R, G184Q counted along it
Chain of PUM1 PUF domain R3-FFA (Q14671 828-1176 C935F/R936F/Q939A): as the sequence (Q14671 828-1176 C1007K/R1008G/Q1011G) above, with C108F, R109F, Q112A, K180C, G181R, G184Q counted along it
Chain of PUM1 PUF domain R8-RFN (Q14671 828-1176 N1122R/Y1123F/Q1126N): as the sequence (Q14671 828-1176 C1007K/R1008G/Q1011G) above, with K180C, G181R, G184Q, N295R, Y296F, Q299N counted along it
Chain of PUM1 PUF domain R1-KVE (Q14671 828-1176 S863K/R864V/Q867E): as the sequence (Q14671 828-1176 C1007K/R1008G/Q1011G) above, with S36K, R37V, Q40E, K180C, G181R, G184Q counted along it
Chain of PUM1 PUF domain R3-LRM (Q14671 828-1176 C935L/Q939M): as the sequence (Q14671 828-1176 C1007K/R1008G/Q1011G) above, with C108L, Q112M, K180C, G181R, G184Q counted along it
Chain of PUM1 PUF domain R4-NFQ (Q14671 828-1176 H972F): as the sequence (Q14671 828-1176 C1007K/R1008G/Q1011G) above, with H145F, K180C, G181R, G184Q counted along it
Chain of PUM1 PUF domain R8-TWN (Q14671 828-1176 N1122T/Y1123W/Q1126N): as the sequence (Q14671 828-1176 C1007K/R1008G/Q1011G) above, with K180C, G181R, G184Q, N295T, Y296W, Q299N counted along it
Chain of PUM1 PUF domain R1-VWK (Q14671 828-1176 S863V/R864W/Q867K): as the sequence (Q14671 828-1176 C1007K/R1008G/Q1011G) above, with S36V, R37W, Q40K, K180C, G181R, G184Q counted along it

“GGCUAGAACUAGUGGAUCCCCCGGCGCCCGGCGGCUCGAGCCCGGGUAAGUGUCAAUAGUCUGCAUGCCGCCGGGCGCCAUGCCUGCAGGUCGACUCUAGAAAACAUG”: the binding signal is 2.89 log2 enrichment (interaction score) in the assay with PUM1 PUF domain R5-KGG and 3.99 log2 enrichment (interaction score) with PUM1 PUF domain R5-RCR.
Regarding “GGCUAGAACUAGUGGAUCCCCCGGCGCCCGGCGGCUCGAGCCCGGGUAAGUUUAAAUAGUCUGCAUGCCGCCGGGCGCCAUGCCUGCAGGUCGACUCUAGAAAACAUG”, the binding signal in the assay with PUM1 PUF domain R7-GVN was 3.93 log2 enrichment (interaction score).
As for “GGCUAGAACUAGUGGAUCCCCCGGCGCCCGGCGGCUCGAGCCCGGGUAAGUGUGAAUAGUCUGCAUGCCGCCGGGCGCCAUGCCUGCAGGUCGACUCUAGAAAACAUG”, the binding signal with PUM1 PUF domain R5-GFL was 1.77 log2 enrichment (interaction score).
Regarding “GGCUAGAACUAGUGGAUCCCCCGGCGCCCGGCGGCUCGAGCCCGGGUAAGCGUAAAUAGUCUGCAUGCCGCCGGGCGCCAUGCCUGCAGGUCGACUCUAGAAAACAUG”, the binding signal was 2.51 log2 enrichment (interaction score) with PUM1 PUF domain R8-TWN and 2.57 log2 enrichment (interaction score) with PUM1 PUF domain R8-RFN.
For “GGCUAGAACUAGUGGAUCCCCCGGCGCCCGGCGGCUCGAGCCCGGGUAAGUGUAUAUAGUCUGCAUGCCGCCGGGCGCCAUGCCUGCAGGUCGACUCUAGAAAACAUG”, the binding signal in the assay with PUM1 PUF domain R4-NFQ was 2.34 log2 enrichment (interaction score); with PUM1 PUF domain R4-PFR, 4.81 log2 enrichment (interaction score).
In the case of “GGCUAGAACUAGUGGAUCCCCCGGCGCCCGGCGGCUCGAGCCCGGGUAAGUGUAAAUGGUCUGCAUGCCGCCGGGCGCCAUGCCUGCAGGUCGACUCUAGAAAACAUG”, the binding signal in the assay with PUM1 PUF domain R1-RAQ is 1.23 log2 enrichment (interaction score).
Regarding “GGCUAGAACUAGUGGAUCCCCCGGCGCCCGGCGGCUCGAGCCCGGGUAAGUGUACAUAGUCUGCAUGCCGCCGGGCGCCAUGCCUGCAGGUCGACUCUAGAAAACAUG”, the binding signal with PUM1 PUF domain R4-PFR was 6.57 log2 enrichment (interaction score).
Turning to “GGCUAGAACUAGUGGAUCCCCCGGCGCCCGGCGGCUCGAGCCCGGGUAAGUAUAAAUAGUCUGCAUGCCGCCGGGCGCCAUGCCUGCAGGUCGACUCUAGAAAACAUG”, the binding signal with PUM1 PUF domain R7-KFF is 3.16 log2 enrichment (interaction score).
On the same count and under the same terms, under “GGCUAGAACUAGUGGAUCCCCCGGCGCCCGGCGGCUCGAGCCCGGGUAAGUCUAAAUAGUCUGCAUGCCGCCGGGCGCCAUGCCUGCAGGUCGACUCUAGAAAACAUG” stands 2.82 log2 enrichment (interaction score).
“GGCUAGAACUAGUGGAUCCCCCGGCGCCCGGCGGCUCGAGCCCGGGUAAGUGUAAAUCGUCUGCAUGCCGCCGGGCGCCAUGCCUGCAGGUCGACUCUAGAAAACAUG”: the binding signal with PUM1 PUF domain R1-RAQ was 2.93 log2 enrichment (interaction score); with PUM1 PUF domain R1-KVE, 3.75 log2 enrichment (interaction score); with PUM1 PUF domain R1-RHV, 1.47 log2 enrichment (interaction score).
“GGCUAGAACUAGUGGAUCCCCCGGCGCCCGGCGGCUCGAGCCCGGGUAAGUGUAAAUUGUCUGCAUGCCGCCGGGCGCCAUGCCUGCAGGUCGACUCUAGAAAACAUG”: the binding signal in the assay with PUM1 PUF domain R1-RAQ was 2.71 log2 enrichment (interaction score); in the assay with PUM1 PUF domain R1-KVE, 3.9 log2 enrichment (interaction score); with PUM1 PUF domain R1-VWK, 3.24 log2 enrichment (interaction score); with PUM1 PUF domain R1-NIS, 6.67 log2 enrichment (interaction score); with PUM1 PUF domain R1-RHV it was 2.89 log2 enrichment (interaction score).
Regarding “GGCUAGAACUAGUGGAUCCCCCGGCGCCCGGCGGCUCGAGCCCGGGUAAGUGUUAAUAGUCUGCAUGCCGCCGGGCGCCAUGCCUGCAGGUCGACUCUAGAAAACAUG”, the binding signal with PUM1 PUF domain R5-KGG was 2.27 log2 enrichment (interaction score); with PUM1 PUF domain R5-KNC, 4.22 log2 enrichment (interaction score); in the assay with PUM1 PUF domain R5-GFL, 5.05 log2 enrichment (interaction score); with PUM1 PUF domain R5-RCR, 2.8 log2 enrichment (interaction score).
As to “GGCUAGAACUAGUGGAUCCCCCGGCGCCCGGCGGCUCGAGCCCGGGUAAGUGUAAAUAGUCUGCAUGCCGCCGGGCGCCAUGCCUGCAGGUCGACUCUAGAAAACAUG”, the binding signal is 2.38 log2 enrichment (interaction score) in the assay with PUM1 PUF domain R8-RFN; 3.52 log2 enrichment (interaction score) in the assay with PUM1 PUF domain R6-HYS; 3.65 log2 enrichment (interaction score) in the assay with PUM1 PUF domain R5-GFL; 2.49 log2 enrichment (interaction score) in the assay with PUM1 PUF domain R3-ARR; 1.61 log2 enrichment (interaction score) with PUM1 PUF domain R4-PFR.
Consider “GGCUAGAACUAGUGGAUCCCCCGGCGCCCGGCGGCUCGAGCCCGGGUAAGUGUAAGUAGUCUGCAUGCCGCCGGGCGCCAUGCCUGCAGGUCGACUCUAGAAAACAUG”, for which the values for the binding signal with PUM1 PUF domain R3-FFA, in the assay with PUM1 PUF domain R3-LRM and in the assay with PUM1 PUF domain R3-ARR were 8.18 log2 enrichment (interaction score), 3.32 log2 enrichment (interaction score) and 1.41 log2 enrichment (interaction score), respectively.
On to “GGCUAGAACUAGUGGAUCCCCCGGCGCCCGGCGGCUCGAGCCCGGGUAAGUGAAAAUAGUCUGCAUGCCGCCGGGCGCCAUGCCUGCAGGUCGACUCUAGAAAACAUG”, for which the binding signal with PUM1 PUF domain R6-RWT was 3.03 log2 enrichment (interaction score).
For the sequence “GGCUAGAACUAGUGGAUCCCCCGGCGCCCGGCGGCUCGAGCCCGGGUAAGUGUAAUUAGUCUGCAUGCCGCCGGGCGCCAUGCCUGCAGGUCGACUCUAGAAAACAUG”, the binding signal was 4.46 log2 enrichment (interaction score) with PUM1 PUF domain R3-FFA and 3.37 log2 enrichment (interaction score) with PUM1 PUF domain R3-ARR.

These data come from PMC8384837, “Expanding the binding specificity for RNA recognition by a PUF domain”.
